These molecules were tested against T1, Tyrosine-protein kinase Mer (Homo sapiens) (UniProt Q12866). Conditions: at 0.1 µM.
T1 sequence (whole entry): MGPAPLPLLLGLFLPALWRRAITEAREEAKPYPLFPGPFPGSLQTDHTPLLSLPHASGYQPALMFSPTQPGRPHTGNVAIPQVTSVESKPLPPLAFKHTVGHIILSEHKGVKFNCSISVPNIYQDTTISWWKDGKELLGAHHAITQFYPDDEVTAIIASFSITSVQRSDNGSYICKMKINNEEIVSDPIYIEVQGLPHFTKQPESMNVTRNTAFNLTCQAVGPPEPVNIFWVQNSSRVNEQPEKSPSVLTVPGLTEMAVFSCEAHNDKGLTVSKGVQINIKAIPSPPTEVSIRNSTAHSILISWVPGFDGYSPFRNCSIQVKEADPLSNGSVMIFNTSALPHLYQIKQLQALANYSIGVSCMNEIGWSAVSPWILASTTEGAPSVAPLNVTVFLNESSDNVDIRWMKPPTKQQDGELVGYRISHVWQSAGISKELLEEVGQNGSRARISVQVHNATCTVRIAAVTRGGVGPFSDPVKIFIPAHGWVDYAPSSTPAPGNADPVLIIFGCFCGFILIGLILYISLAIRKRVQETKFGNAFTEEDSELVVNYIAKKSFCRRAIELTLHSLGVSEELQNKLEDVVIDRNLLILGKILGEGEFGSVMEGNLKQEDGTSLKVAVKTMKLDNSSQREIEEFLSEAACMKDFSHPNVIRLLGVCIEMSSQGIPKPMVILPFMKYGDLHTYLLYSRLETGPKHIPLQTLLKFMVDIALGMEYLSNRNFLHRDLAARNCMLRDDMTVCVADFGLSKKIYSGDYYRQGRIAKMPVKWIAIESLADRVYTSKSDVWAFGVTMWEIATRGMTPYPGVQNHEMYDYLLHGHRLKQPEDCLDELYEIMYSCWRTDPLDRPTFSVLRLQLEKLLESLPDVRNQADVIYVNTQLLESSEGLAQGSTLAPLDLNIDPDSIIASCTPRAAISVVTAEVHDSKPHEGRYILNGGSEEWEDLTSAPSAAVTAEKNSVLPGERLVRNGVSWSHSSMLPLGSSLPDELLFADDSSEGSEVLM
FC(F)(F)c1cccc(-c2nn3ncccc3c2-c2ccnc(Nc3ccc4c(c3)OCCO4)n2)c1 gave an inhibition of 4.3%.
Molecule O=C(Nc1n[nH]c2cc(-c3ccc(F)cc3)ccc12)C1CC1 has an inhibition of 2.14%.
CN1CCC(n2cnc(-c3ccc(F)cc3)c2-c2ccnc(N)n2)CC1 was tested, and the inhibition was 0.51%.
With COc1ccc(-c2cc(-c3c[nH]nc3-c3ccccn3)ccn2)cc1 the inhibition was 1.3%.
Molecule COc1ccc(CNC(=O)c2ccc(-c3cc(-c4nnc(C)o4)ccc3C)cc2)cc1 has an inhibition of 3.37%.
Work on CCN(CC)S(=O)(=O)c1ccc(OC)c(Nc2ncc(-c3ccccc3)o2)c1 yielded an inhibition of 0.62%.
Molecule CCOc1ccc2c(-c3ccnc(Nc4cccc(C(F)(F)F)c4)n3)cnn2n1 has an inhibition of 0.97%.
Molecule COc1cccc(-c2c[nH]c3c(N/N=C/c4ccncc4)ncnc23)c1 has an inhibition of 2.09%.
Work on COc1cccc(-n2ncc3c(N/N=C/c4ccc(F)cc4)ncnc32)c1 yielded an inhibition of 3.7%.
NS(=O)(=O)c1ccc(N/N=C2\C(=O)Nc3ccc4ncccc4c32)cc1 showed an inhibition of 1.59%.
In the case of Nc1nc(-c2ccc(F)cc2)c(-c2ccc3ncccc3n2)s1, the inhibition is reported as 2.57%.
CNC(=O)c1cncc(/C=C/c2ccccc2Cl)c1 was tested, and the inhibition was 3.56%.
COc1cc2c(cc1Nc1nc(Nc3ccsc3C(N)=O)c3cc[nH]c3n1)N(C(=O)CN(C)C)CCC2(C)C was tested, and the inhibition was 3.14%.
Fc1cccc(COc2ccc(Nc3ncnc4sc(-c5ccco5)cc34)cc2Cl)c1 gave an inhibition of 0.45%.
Molecule COc1ccc2[nH]c3c4[nH]c5ccc(OC)cc5c4c4c(c3c2c1)C(=O)NC4=O has an inhibition of 10.7%.
In the case of CNC(=O)c1cc(-c2ccc(F)cc2)cc(-c2ccc(S(=O)(=O)N3CCCC3)cc2)c1N, the inhibition is reported as 0.74%.
Nc1nc(-c2cccc(Cl)c2)c(-c2ccc3ncccc3n2)s1 gave an inhibition of 2.09%.
CCn1c(-c2nonc2N)nc2c(C#CC(C)(C)O)nc(OC[C@H](N)c3ccccc3)cc21 was tested, and the inhibition was 5.78%.
COc1cc(/C=N/Nc2ncnc3[nH]ncc23)ccc1O gave an inhibition of 1.2%.
In the case of CC(=O)Nc1cccc(C#Cc2cncnc2Nc2ccc(OCc3cccc(F)c3)c(Cl)c2)c1, the inhibition is reported as 1.62%.
Work on N#Cc1c(NC(=O)c2ccc(F)cc2)sc2c1CCCC2 yielded an inhibition of -0.51%.
In the case of Cc1cccc(Nc2ncc(-c3ccccc3)o2)c1, the inhibition is reported as 3.9%.
In the case of O=C(O[C@H]1CN[C@H](C#Cc2cc3ncnc(Nc4ccc(Cc5ccccc5)cc4)c3s2)C1)N1CCOCC1, the inhibition is reported as -0.63%.
COC(=O)c1sc(-n2cnc3cc(OC)c(OC)cc32)cc1OCc1ccccc1C(F)(F)F was tested, and the inhibition was 1.24%.
CN1CCC(n2cnc(-c3ccc(F)cc3)c2-c2ccnc(Nc3ccccc3)n2)CC1 gave an inhibition of 0.46%.
CNC(=O)c1cccc(C#Cc2cncnc2Nc2ccc(OCc3cccc(F)c3)c(Cl)c2)c1 was tested, and the inhibition was 1.54%.
CS(=O)(=O)CCNCc1ccc(-c2ccc3ncnc(Nc4ccc(OCc5ccccc5)c(C(F)(F)F)c4)c3c2)o1 was tested, and the inhibition was -0.65%.
With Nc1ncc(-c2cccc(S(N)(=O)=O)c2)c2scc(-c3ccc(F)c(Cl)c3)c12 the inhibition was 0.36%.
CC(C)(CO)CNC(=O)c1ccc2c(c1)/C(=N/Nc1ccc(S(N)(=O)=O)cc1)C(=O)N2 showed an inhibition of -2.26%.
Molecule CCCN1CCC(c2ccc(Nc3nc(Nc4cc(F)ccc4C(N)=O)c4cc[nH]c4n3)c(OC)c2)CC1 has an inhibition of 2.18%.
CCn1c(-c2nonc2N)nc2cnc(Oc3cccc(NC(=O)c4ccc(N(C)C)cc4)c3)cc21 showed an inhibition of 0.23%.
In the case of Fc1ccc(-c2nn3ccccc3c2-c2ccncc2)cc1, the inhibition is reported as 1.48%.
Molecule COc1ccc(-c2oc3ncnc(N)c3c2-c2ccc(NC(=O)Nc3cc(C(F)(F)F)ccc3F)cc2)cc1 has an inhibition of 11.7%.
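Note: reported value is a mean inhibition of MER.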
